Measurements as given in PubChem BioAssay (NCATS).
Records with an inconclusive call do not appear. Values without a mark were called inactive. Activity calls are given as the source filed them. Unless noted, calls follow the shape of the dose curve; as a rule, active = well fitted curve in the direction sought with a large enough effect; inconclusive = small, poorly fitted or top-dose-only effect, or another doubt; inactive = no such curve, though single readings can be large; an effect the other way counts as inactive or inconclusive.

Legend:
[1] = Stat Signaling Pathway (AID 446; active = well fitted curve in either direction with a large enough effect, not every such curve was filed as active;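 also: ME-180 cervical cancer cells given 40 pM IL-6 alongside compound; SIE-controlled beta-lactamase reporter measured as 460/530 nm FRET emission ratio; % is scaled to controls: 0 for no effect and ±100 for the full control effect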); details: ME-180 SIE beta-lactamase reporter, IL-6 stimulated, 5 h; at 17.2 µM (top of the series)
Procedure, shortened: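 Reporter line: ME-180 cervical carcinoma, SIE-beta-lactamase. Treatment: compound with 40 pM IL-6, 5 hrs, 37 C, in low-serum OPTI-MEM with 10 mM HEPES pH 7.3. Detection: 460/530 nm fluorescence.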

[2] = molecular target: Rap guanine nucleotide exchange factor 4 (Homo sapiens) (UniProt Q8WZA2); assay: Confirmatory qHTS for antagonist of cAMP-regulated guanine nucleotide exchange factor 4 (EPAC2) (AID 1645885); details: EPAC2 Rap1B-BODIPY-GDP exchange fluorescence, biochemical; series mostly up to 114 µM; also: potency is read from the fitted curve at half-maximal effect; nearly all actives have a fitted effect of over 25% in size
[3] = qHTS for Inhibitors of Ubiquitin-specific Protease USP2a Using CHOP2 as the Reporter: K633 Counterscreen (AID 652168); details: No-enzyme DiUb K48 IQF substrate fluorescence interference, kinetic; series mostly up to 57.5 µM; also: % of control where 0% means no effect
Procedure, shortened: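 Cell-free interference counterscreen without USP2a: compounds pinned into enzyme-free buffer (20 mM Tris pH 8, 2 mM beta-mercaptoethanol, 0.05% Chaps), then DiUb K48-4IQF substrate added (100 nM stock); fluorescence read kinetically, Ex 525/Em 598.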

[4] = qHTS for Inhibitors of Ubiquitin-specific Protease USP2a Using CHOP2 as the Reporter: Cytotox Assay (AID 652170); details: HCT116 viability, CellTiter-Glo luminescence, 72 h; series mostly up to 46.1 µM;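 also: HCT116 human colon cancer cells at 600 per well; plate controls were DMSO-treated cells for no effect and wells without cells for full effect; nearly all actives have a fitted effect of over 70% in size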
Text: Homeostasis of cellular proteins is maintained through a combination of synthesis and degradation. The pathway that accounts for the majority of protein degradation is the ubiquitin-proteasomal pathway. Ubiquitin (Ub) is highly conserved in all cells and the generation of a multi-Ub chain typically targets proteins for degradation by the proteasome. However, ubiquitination is highly reversible and dynamic. Deubiquitination, the reverse process, is catalyzed through the action of enzymes referred to as isopeptidases or deubiquitinating enzymes (DUBs). This group of enzymes is collectively responsible for maintaining adequate pools of free ubiquitin and regulating the ubiquitination status of cellular proteins. The class of DUBs referred to as the ubiquitin-specific proteases (USP) family functions endoproteolytically to cleave Ub chains from a wide range of protein substrates. […] This assays monitors cell proliferation by quantitating the amount of ATP present by luciferase, which in the presence of ATP converts pro-luciferin into the luminescent luciferin product. A compound that inhibits cell proliferation would result in a decrease in luminescence. […]
5 uL of HCT116 (600 cells/well) were plated into a 1536 well plate and then incubated for 6 hr at 37 deg C, 5% CO2. […] Then, 3 uL of Cell Titer Glo is added, the plate is left at RT for 10 min, before luminescence is detected using the ViewLux.

[5] = molecular target: Ubiquitin carboxyl-terminal hydrolase 2 (Homo sapiens) (UniProt O75604); assay: qHTS for Inhibitors of Ubiquitin-specific Protease USP2a Using CHOP2 as the Reporter: K484 Substrate (AID 652173); details: USP2 cleavage of DiUb K48 IQF substrate, fluorescence;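 also: cleavage of internally quenched K48 di-ubiquitin substrate measured as rising fluorescence over time; potency is read from the fitted curve at half-maximal effect; nearly all actives have a fitted effect of over 70% in size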
Procedure, shortened: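 USP2 (dispensed at 5 nM) was pinned with compounds, then DiUb K48 internally quenched fluorescent substrate (dispensed at 100 nM) was added. The buffer was 20 mM Tris pH 8, 2 mM beta-mercaptoethanol and 0.05% CHAPS. Cleavage was read kinetically as rising fluorescence, Ex 525/Em 598.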

Sequence of Ubiquitin carboxyl-terminal hydrolase 2 (Homo sapiens) (O75604 whole entry, looked up): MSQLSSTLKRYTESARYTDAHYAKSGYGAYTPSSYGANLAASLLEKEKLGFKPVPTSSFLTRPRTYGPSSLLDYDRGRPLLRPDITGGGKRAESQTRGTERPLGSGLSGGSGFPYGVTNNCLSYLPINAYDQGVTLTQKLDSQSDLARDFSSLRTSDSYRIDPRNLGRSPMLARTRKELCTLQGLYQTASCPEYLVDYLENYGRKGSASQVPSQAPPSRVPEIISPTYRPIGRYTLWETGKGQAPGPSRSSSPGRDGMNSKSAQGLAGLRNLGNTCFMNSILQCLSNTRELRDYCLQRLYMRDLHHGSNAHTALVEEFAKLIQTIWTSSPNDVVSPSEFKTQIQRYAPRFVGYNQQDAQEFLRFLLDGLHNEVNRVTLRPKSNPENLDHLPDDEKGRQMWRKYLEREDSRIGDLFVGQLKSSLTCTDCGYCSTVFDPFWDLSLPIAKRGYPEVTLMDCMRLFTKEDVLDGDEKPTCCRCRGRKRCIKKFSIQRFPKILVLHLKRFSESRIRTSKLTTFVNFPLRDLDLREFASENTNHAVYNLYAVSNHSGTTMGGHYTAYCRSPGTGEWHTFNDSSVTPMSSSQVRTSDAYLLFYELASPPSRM
Sequence of Rap guanine nucleotide exchange factor 4 (Homo sapiens) (Q8WZA2 whole entry, looked up): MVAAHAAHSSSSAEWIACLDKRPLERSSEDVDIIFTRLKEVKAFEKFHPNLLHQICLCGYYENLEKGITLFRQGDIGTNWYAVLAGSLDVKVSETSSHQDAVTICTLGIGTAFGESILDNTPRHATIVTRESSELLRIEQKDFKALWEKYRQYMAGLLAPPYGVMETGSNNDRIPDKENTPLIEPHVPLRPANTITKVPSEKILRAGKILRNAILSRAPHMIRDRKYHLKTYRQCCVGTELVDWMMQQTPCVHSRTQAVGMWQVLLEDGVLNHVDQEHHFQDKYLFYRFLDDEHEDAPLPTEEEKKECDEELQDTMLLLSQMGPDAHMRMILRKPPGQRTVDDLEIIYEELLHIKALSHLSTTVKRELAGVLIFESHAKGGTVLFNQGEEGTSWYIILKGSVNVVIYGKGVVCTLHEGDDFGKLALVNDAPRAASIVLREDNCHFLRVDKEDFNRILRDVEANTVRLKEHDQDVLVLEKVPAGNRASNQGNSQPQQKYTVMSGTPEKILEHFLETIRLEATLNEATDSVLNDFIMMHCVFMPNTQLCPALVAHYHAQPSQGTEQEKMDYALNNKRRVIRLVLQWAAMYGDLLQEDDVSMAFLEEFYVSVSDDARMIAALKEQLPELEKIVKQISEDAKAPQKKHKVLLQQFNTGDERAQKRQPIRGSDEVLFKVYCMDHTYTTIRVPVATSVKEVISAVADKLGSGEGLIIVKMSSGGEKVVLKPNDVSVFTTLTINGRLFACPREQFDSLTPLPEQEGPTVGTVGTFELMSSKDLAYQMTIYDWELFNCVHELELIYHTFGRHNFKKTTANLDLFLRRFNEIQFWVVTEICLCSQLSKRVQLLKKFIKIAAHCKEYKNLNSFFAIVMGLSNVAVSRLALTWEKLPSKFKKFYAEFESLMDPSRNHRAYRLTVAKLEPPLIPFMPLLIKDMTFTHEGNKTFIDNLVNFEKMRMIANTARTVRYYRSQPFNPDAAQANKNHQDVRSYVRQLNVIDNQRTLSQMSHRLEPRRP

CCOC(=O)CCC(=O)O[C@H]1[C@H](O[C@@H]2[C@@H](C)[C@H](O[C@H]3C[C@@](C)(OC)[C@@H](O)[C@H](C)O3)[C@@H](C)C(=O)O[C@H](CC)[C@@](C)(O)[C@H](O)[C@@H](C)C(=O)[C@H](C)C[C@@]2(C)O)O[C@H](C)C[C@@H]1N(C)C
activity, negative = inhibition [1]: 1.81%

CCC(=O)O[C@H]1CC[C@H]2[C@@H]3CCc4cc(O)ccc4[C@H]3CC[C@]12C
Potency [2]: 27.8 µM (active)

O=C(Nc1ccc(S(=O)(=O)Nc2nccs2)cc1)c1cc(-c2ccccc2)nc2ccccc12
outcome [3]: inactive
outcome [4]: inactive
Potency [5]: 1.37 µM (active)
